Screens: PubChem BioAssay, several laboratories
In the library only some 1% were active in any assay of this set; here they are far more common.
DUSP3 inh: inhibitors of human VHR1 phosphatase (DUSP3) | P51452 | recombinant VHR phosphatase, pNPP absorbance | inhibition, % at 13.3 µM | 290,000 tested, 0.52% active | AID 1654; in the data active means inhibition above about 50%
Target sequence (P51452 whole entry, looked up): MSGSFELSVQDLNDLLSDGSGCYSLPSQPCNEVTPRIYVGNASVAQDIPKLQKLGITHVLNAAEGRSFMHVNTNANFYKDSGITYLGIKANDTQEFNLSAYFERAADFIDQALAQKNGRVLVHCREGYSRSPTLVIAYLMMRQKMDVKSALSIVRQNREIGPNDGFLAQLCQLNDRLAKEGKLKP
FadD28 binding: blocks FadD28 binding to the bisubstrate probe | fluorescence polarization | inhibition, % at 12.5 µM | 360,000 tested, 0.22% active; in the data active means inhibition above about 8.5%, passing the limit was not always enough
Y pestis TopoI: blocks Yersinia pestis topoisomerase I activity; Y. pestis Topo-I cleavage product accumulation, plate reader; activity, % at 10 µM; 360,000 tested, 0.064% active; AID 504884; in the data active means activity above about 50%, passing the limit was not always enough
TcdB GH inh: TcdB glycohydrolase inhibition; 350,000 tested, 0.24% active; inhibition, % at 9.99 µM; TcdB glycohydrolase enzymatic assay, plate reader; AID 652162; P18177; in the data active means inhibition above about 10%
MazF activator: activators of E. coli MazEF toxin-antitoxin RNase | P0AE70 | FAM/BHQ RNA-DNA oligo cleavage fluorescence, 5 h | activation, % at 20 µM | 350,000 tested, 0.32% active | AID 504720; in the data active means activation above about 50%
Target sequence (P0AE70 whole entry, looked up): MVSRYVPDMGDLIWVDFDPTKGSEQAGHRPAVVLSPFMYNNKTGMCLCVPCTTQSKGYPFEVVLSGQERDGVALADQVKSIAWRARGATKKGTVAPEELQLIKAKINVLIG
BioA inh: inhibitors of Mycobacterium tuberculosis BioA enzyme. purified M. tuberculosis BioA enzyme, plate reader. inhibition, % at 9.99 µM. 360,000 tested, 0.096% active; in the data active means inhibition above about 40%
Hits are given with their value; . = inactive; / = not tested or not shown.

SMILES | DUSP3 inh | FadD28 binding | Y pestis TopoI | TcdB GH inh | MazF activator | BioA inh
Cc1ccc(N=Nc2c(O)[nH]c3ccc(F)cc23)cc1 | . | . | . | . | 474.0 | .
CCn1c(/C=C/c2c(C)[nH]c3ccccc23)nc2ccccc2c1=O | . | . | . | . | 106 | .
COc1ccc(Cl)cc1NC(=O)CN(C)CC(=O)Nc1ccc(Br)cc1 | . | . | . | . | . | /
CCOc1ccccc1NC1=NCC(=O)N1Cc1ccc(F)cc1 | 53 | . | . | . | . | .
CO[C@H]1CN(C)C(=O)c2ccc(NC(C)=O)cc2OC[C@H](C)N(C(=O)CC2CC2)C[C@@H]1C | / | / | / | . | / | /
CCc1cccc2c(C(=O)COC(=O)c3ccc([N+](=O)[O-])s3)c[nH]c12 | . | 33.3 | . | . | . | /
C/C=C/c1ccc2c(c1)O[C@@H](CN(C)C(=O)CN(C)C)[C@H](C)CN([C@H](C)CO)S2(=O)=O | / | / | / | . | / | .
Cc1ccc(-c2nc3ccc([N+](=O)[O-])cc3[nH]2)cc1 | . | . | . | 11.9 | . | /
CC(=O)CSc1nc2cc3c(cc2cc1C#N)OCCO3 | . | . | . | . | 79.5 | /
Cc1ccc(C)c(N2CCN(S(=O)(=O)c3ccc4c(c3)CC(=O)N4C)CC2)c1 | . | . | . | . | . | .
COc1ccc(O)c(/C=N/NS(=O)(=O)c2ccc(C)cc2)c1 | . | . | . | . | . | .
Cc1ccc(S(=O)(=O)N/N=C2/CCCCC2C2CCCCC2)cc1[N+](=O)[O-] (stereo not given) | . | . | . | / | . | /
CC(=O)c1ccc2c(c1)C1C=CCC1C(c1cc3c(cc1Br)OCO3)N2 (stereo not given) | / | . | . | . | . | .
COC(=O)C[C@H]1CC[C@H]2[C@H](COc3ccc(NC(=O)c4cccc(F)c4)cc3C(=O)N2C)O1 | / | / | / | . | / | .
O=C1NC(Cc2ccccc2)c2nc3ccc(F)cc3c(=O)n2-c2cc3ccccc3cc21 (stereo not given) | / | . | 66 | . | . | .
Cc1ccc(CSC2=NCCN2S(=O)(=O)c2ccccc2)cc1 | . | . | . | . | . | /
O=C(C[C@@H]1CC[C@H](NC(=O)Nc2cc(F)ccc2F)[C@@H](CO)O1)Nc1ccccc1 | / | / | / | . | / | .
COc1ccc(C(=O)C2CCCN(C(=O)c3ccnn3C)C2)c(C)c1 (stereo not given) | . | . | . | . | . | .
CCS(=O)(=O)Nc1ccc2c(c1)C(=O)N(C)[C@H]1CC[C@H](CC(=O)NC)O[C@@H]1CO2 | / | / | / | . | / | /
O=C(Cc1ccccc1)NNC(=S)NC(=O)c1cccnc1 | . | . | . | 19 | . | .
COc1ccccc1-c1ccc2c(c1)O[C@H](CN(C)C(=O)c1ccccc1)[C@@H](C)CN([C@H](C)CO)S2(=O)=O | / | / | / | . | / | .
CN1CCN(C(=O)C[C@@H]2CC[C@H]3[C@H](COc4ccc(NC(=O)c5cscn5)cc4C(=O)N3C)O2)CC1 | / | / | / | . | / | .
COc1ccccc1-n1c(SCC(=O)O)nc2c(sc(=S)n2-c2ccc(Cl)c(C)c2)c1=O | . | . | . | 12.8 | . | .
O=C(O)c1ccccc1C=NNc1ccc([N+](=O)[O-])cn1 | / | . | . | . | . | .
O=C(NC1(C(=O)NC2CCCC2)CCCCC1)c1ccc2c(c1)OCO2 | . | . | . | / | . | .
SMILES | DUSP3 inh | FadD28 binding | Y pestis TopoI | TcdB GH inh | MazF activator | BioA inh
C/C(=N/NC(=O)c1cc2ccccc2cc1O)C1C(=O)c2ccccc2C1=O | . | 36.5 | . | / | . | .
Cn1c(SCC(=O)Nc2ccc3nc(SCC(=O)N4CCCC4)sc3c2)nnc1-c1ccc(N)cc1 | 51.6 | . | . | / | . | .
COc1cc(CN2CC3(CCN(C(=O)CN4CCOCC4)CC3)c3c(n(C)c4cc(OC)ccc34)[C@H]2CO)cc(OC)c1 | / | / | / | . | / | /
COc1cccc(/C=C(/C(=O)OCC(=O)NC2CCCC(C)C2C)c2ccccc2)c1 (stereo not given) | . | . | 60 | / | . | /
O=C(C[C@@H]1C[C@@H]2c3cc(NC(=O)CC4CC4)ccc3O[C@@H]2[C@@H](CO)O1)NCc1ccccc1F | / | / | / | . | / | .
CC1CN(C(=O)CCC(=O)NCCCN2C(C)CCCC2C)c2ccccc2O1 (stereo not given) | 53 | . | . | . | . | .
CC1=NN(CCC#N)C(=O)/C1=C/c1ccc(N(C)C)cc1 | 60 | . | . | . | . | .
C[C@@H]1CN([C@H](C)CO)C(=O)Cc2cc(NC(=O)Nc3cccc4ccccc34)ccc2O[C@H]1CN(C)Cc1ccc2c(c1)OCO2 | / | / | / | . | / | .
CO[C@@H]1CN(C)C(=O)c2cc(NS(=O)(=O)CC(F)(F)F)ccc2OC[C@H](C)N(C(=O)NC(C)C)C[C@@H]1C | / | / | / | . | / | .
O=C(CN1CCOCC1)N1CC(=O)N2[C@H](C1)[C@H](c1ccc(-c3cccc(F)c3)cc1)[C@@H]2CO | / | / | / | . | / | /
CN(C)CC(=O)N1CC[C@@H]2[C@H]1c1cc(-c3ccccc3)ccc1N(C)[C@H]2CO | / | / | / | 12.4 | / | .
Cc1c(Br)c(=O)oc2c(Br)c(O)c(O)cc12 | . | 13 | . | . | . | /
COc1cc(/C=C/C(=O)Nc2ccc(S(=O)(=O)Nc3onc(C)c3C)cc2)cc(OC)c1OC | / | . | . | . | . | .
CC(=O)c1ccc(NC(=O)C2CCCN2S(=O)(=O)c2ccc(F)cc2)cc1 (stereo not given) | . | . | . | . | . | .
O=[N+]([O-])c1ccccc1S(=O)(=O)Nc1ccc(S(=O)(=O)Nc2nccs2)cc1 | . | . | . | . | . | .
CCC(=O)N1CC2(C1)[C@H](c1ccccc1)[C@H](CO)N2C(=O)NC(C)C | / | / | / | . | / | /
Cc1ccc(C(C)CCN2CCC(n3nccc3NC(=O)c3ccccc3)CC2)o1 (stereo not given) | 53 | . | . | . | . | .
CCCN(CCC)c1nc(N)c(C#N)c(CC#N)c1C#N | . | . | . | / | 133.7 | /
CN(C)c1ccc(NC(=O)/C=C/c2c(Cl)cccc2Cl)cc1 | . | . | . | 13 | . | /
C[C@@H]1CN([C@@H](C)CO)C(=O)c2cc(-c3cccnc3)cnc2O[C@H]1CN(C)C(=O)C1CC1 | / | / | / | . | / | .
CCCCN(C)S(=O)(=O)c1cc2c3c(c1)CCC(=O)N3CCC2 | 55.7 | . | . | . | . | .
CCC(=O)N1CC(=O)N2[C@@H](CO)[C@H](c3ccc(C#Cc4cccc(OC)c4)cc3)[C@@H]2C1 | / | / | / | . | / | /
CCn1c(SCC(=O)c2cccs2)nnc1-c1cccs1 | . | . | . | / | . | .
COc1cc(OC)c(OC)cc1/C=C(\C#N)C(=O)NCc1cccs1 | . | . | . | . | 84 | .
COc1ccc(N(C(=O)c2cccnc2)S(=O)(=O)c2ccc(F)cc2)cc1 | 52.8 | . | . | . | . | .
